{
  "source": "the supplement of paper PMC9023506",
  "note": "Where a name gives a salt, the structure may show the parent alone.",
  "data": [
    {"tested_on": "Danio rerio larvae (5 dpf)", "assay": "habituation to 1-s acoustic pulses, difference vs DMSO (percentage points (treated minus DMSO)); higher = more of the behaviour than the DMSO vehicle control", "conditions": "10 µM; exposure time: 3 h pre-incubation + 3 h imaging", "summary_of_the_method": "(§1)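 Library drugs were diluted 1000× from DMSO stocks into egg water to reach 10 µM and applied to 5-dpf wild-type zebrafish larvae in 96-well ProxiPlates, 48 larvae per drug. The larvae stayed exposed for 3 h before imaging and for the 3 h of imaging at 28.5 °C. Behaviour scores, given in percentage points, are the treated mean minus the vehicle mean for movement and upper-half location.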", "values": [
      {"compound": "CS(=O)(=O)CCNCc1ccc(-c2ccc3ncnc(Nc4ccc(OCc5cccc(F)c5)c(Cl)c4)c3c2)o1", "note": "[Lapatinib]", "habituation to 1-s acoustic pulses": -1.43},
      {"compound": "COc1ccc([C@@H]2Sc3ccccc3N(CCN(C)C)C(=O)[C@@H]2OC(C)=O)cc1", "note": "[Diltiazem hydrochloride]", "habituation to 1-s acoustic pulses": -0.578},
      {"compound": "CC(C)[C@H]1CC[C@H](C(=O)N[C@H](Cc2ccccc2)C(=O)O)CC1", "note": "[Nateglinide]", "habituation to 1-s acoustic pulses": 0.774},
      {"compound": "CC(=O)NC[C@H]1CN(c2ccc(N3CCOCC3)c(F)c2)C(=O)O1", "note": "[Linezolid]", "habituation to 1-s acoustic pulses": -2.78},
      {"compound": "Cc1ccc(-c2cc(C(F)(F)F)nn2-c2ccc(S(N)(=O)=O)cc2)cc1", "note": "[Celecoxib]", "habituation to 1-s acoustic pulses": -9.42},
      {"compound": "CCCCCCCN(CC)CCCC(O)c1ccc(NS(C)(=O)=O)cc1", "note": "(stereo not drawn) [Ibutilide hemifumarate]", "habituation to 1-s acoustic pulses": 2.78},
      {"compound": "COc1c(C)c2c(c(O)c1C/C=C(\\C)CCC(=O)O)C(=O)OC2", "note": "[Mycophenolic acid]", "habituation to 1-s acoustic pulses": 1.78},
      {"compound": "Clc1ccccc1C(c1ccccc1)(c1ccccc1)n1ccnc1", "note": "[Clotrimazole]", "habituation to 1-s acoustic pulses": -1.97},
      {"compound": "CN(CCOc1ccc(CC2SC(=O)NC2=O)cc1)c1ccccn1", "note": "(stereo not drawn) [Rosiglitazone]", "habituation to 1-s acoustic pulses": 0.476},
      {"compound": "NC(=O)c1ncn([C@@H]2O[C@H](CO)[C@@H](O)[C@H]2O)n1", "note": "[Ribavirin]", "habituation to 1-s acoustic pulses": -1.17},
      {"compound": "CCCCC(=O)N(Cc1ccc(-c2ccccc2-c2nnn[nH]2)cc1)[C@H](C(=O)O)C(C)C", "note": "[Valsartan]", "habituation to 1-s acoustic pulses": 2.82},
      {"compound": "Cc1nc(Nc2ncc(C(=O)Nc3c(C)cccc3Cl)s2)cc(N2CCN(CCO)CC2)n1", "note": "[Dasatinib]", "habituation to 1-s acoustic pulses": -0.705}
    ]},
    {"tested_on": "Danio rerio larvae (5 dpf)", "assay": "excitability to 1-s acoustic pulses, difference vs DMSO (percentage points (treated minus DMSO)); higher = more of the behaviour than the DMSO vehicle control", "conditions": "10 µM; exposure time: 3 h pre-incubation + 3 h imaging", "summary_of_the_method": "as §1", "values": [
      {"compound": "CS(=O)(=O)CCNCc1ccc(-c2ccc3ncnc(Nc4ccc(OCc5cccc(F)c5)c(Cl)c4)c3c2)o1", "note": "[Lapatinib]", "excitability to 1-s acoustic pulses": 14.5},
      {"compound": "OCCN1C[C@H](O)[C@@H](O)[C@H](O)[C@H]1CO", "note": "[Miglitol]", "excitability to 1-s acoustic pulses": 5.41},
      {"compound": "COc1ccc([C@@H]2Sc3ccccc3N(CCN(C)C)C(=O)[C@@H]2OC(C)=O)cc1", "note": "[Diltiazem hydrochloride]", "excitability to 1-s acoustic pulses": 1.38},
      {"compound": "CC(C)[C@H]1CC[C@H](C(=O)N[C@H](Cc2ccccc2)C(=O)O)CC1", "note": "[Nateglinide]", "excitability to 1-s acoustic pulses": 1.64},
      {"compound": "CN(C)C(=N)NC(=N)N", "note": "[Metformin hydrochloride]", "excitability to 1-s acoustic pulses": 4.58},
      {"compound": "C[C@]12CC[C@@H]3c4ccc(O)cc4C[C@@H](CCCCCCCCC[S+]([O-])CCCC(F)(F)C(F)(F)F)[C@H]3[C@@H]1CC[C@@H]2O", "note": "(stereo partly drawn)", "excitability to 1-s acoustic pulses": 2.14},
      {"compound": "CC(C)(C)NC(=O)[C@@H]1C[C@@H]2CCCC[C@@H]2CN1C[C@@H](O)[C@H](Cc1ccccc1)NC(=O)[C@H](CC(N)=O)NC(=O)c1ccc2ccccc2n1", "note": "[Saquinavir mesylate]", "excitability to 1-s acoustic pulses": 9.21},
      {"compound": "CCCCCCCN(CC)CCCC(O)c1ccc(NS(C)(=O)=O)cc1", "note": "(stereo not drawn) [Ibutilide hemifumarate]", "excitability to 1-s acoustic pulses": 12.9},
      {"compound": "COc1c(C)c2c(c(O)c1C/C=C(\\C)CCC(=O)O)C(=O)OC2", "note": "[Mycophenolic acid]", "excitability to 1-s acoustic pulses": 0.774},
      {"compound": "CN(CCOc1ccc(CC2SC(=O)NC2=O)cc1)c1ccccn1", "note": "(stereo not drawn) [Rosiglitazone]", "excitability to 1-s acoustic pulses": 15},
      {"compound": "CC(C)c1nc(CN(C)C(=O)N[C@H](C(=O)N[C@@H](Cc2ccccc2)C[C@H](O)[C@H](Cc2ccccc2)NC(=O)OCc2cncs2)C(C)C)cs1", "note": "[Ritonavir]", "excitability to 1-s acoustic pulses": 7.52}
    ]}
  ]
}
